# Experimental data taken from publication PMC7862700, “An all-to-all approach to the identification of sequence-specific readers for epigenetic DNA modifications on cytosine”.
# Legend:
# Assay in all cases: DAPPL (digital affinity profiling via proximity ligation, sequencing); 10 mM Tris-HCl pH 7.5, 50 mM NaCl, 1 mM DTT, 4% glycerol, room temperature, 30 min; GST-TFs on glutathione beads, 16-mer random dsDNA library, 0.1% formaldehyde crosslink after washing; high values mean tight binding
# [1] = biological target: T1, FLI1 (Homo sapiens, UniProt Q01543 1-452); conditions: protein: recombinant; tags: N-terminal GST; dsDNA, one strand shown
# T1 sequence: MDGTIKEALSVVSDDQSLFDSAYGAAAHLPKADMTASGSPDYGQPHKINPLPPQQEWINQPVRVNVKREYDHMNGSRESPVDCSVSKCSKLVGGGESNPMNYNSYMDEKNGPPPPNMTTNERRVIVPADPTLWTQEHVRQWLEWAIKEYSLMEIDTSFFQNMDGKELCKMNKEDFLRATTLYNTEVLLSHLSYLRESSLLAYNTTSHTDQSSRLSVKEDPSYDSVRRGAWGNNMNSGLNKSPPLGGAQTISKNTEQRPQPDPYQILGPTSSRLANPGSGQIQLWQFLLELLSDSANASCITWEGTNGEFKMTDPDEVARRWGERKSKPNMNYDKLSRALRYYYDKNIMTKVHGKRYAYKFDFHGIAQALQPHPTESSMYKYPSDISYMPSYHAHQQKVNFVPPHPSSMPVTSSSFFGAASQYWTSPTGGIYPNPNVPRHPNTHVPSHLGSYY
# In short: (§1)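 A tag-only sample was pooled with DNA-barcoded human transcription factors that had been expressed in yeast as GST fusions and captured on glutathione beads. The pools were incubated for 30 min at room temperature with 200 nmole of a random double-stranded 16-mer DNA library in Tris/NaCl/DTT/glycerol buffer, then washed, crosslinked with 0.1% formaldehyde, proximity-ligated (BsaI/T4 ligase, 1 h, 37 °C), PCR-amplified and sequenced on an Illumina NextSeq500. Binding signal is each hexamer's read frequency for a factor divided by its frequency for the tag-only sample.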
# [2] = biological target: T2, ELK1 (Homo sapiens, UniProt P19419 1-428); conditions: protein: recombinant; tags: N-terminal GST; dsDNA, one strand shown
# T2 sequence: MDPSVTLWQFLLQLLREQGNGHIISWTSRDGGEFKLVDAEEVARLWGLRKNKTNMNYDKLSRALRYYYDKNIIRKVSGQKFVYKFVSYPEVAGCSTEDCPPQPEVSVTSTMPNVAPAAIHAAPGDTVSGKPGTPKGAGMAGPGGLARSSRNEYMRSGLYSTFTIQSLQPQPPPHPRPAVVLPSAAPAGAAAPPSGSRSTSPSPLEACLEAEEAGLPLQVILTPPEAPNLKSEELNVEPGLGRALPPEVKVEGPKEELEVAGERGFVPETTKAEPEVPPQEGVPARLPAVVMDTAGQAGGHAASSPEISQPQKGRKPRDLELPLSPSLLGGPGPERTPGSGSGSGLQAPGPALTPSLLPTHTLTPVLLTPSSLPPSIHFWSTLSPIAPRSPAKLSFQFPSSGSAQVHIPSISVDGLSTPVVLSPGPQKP
# In short: as §1
# [3] = biological target: T3, GABPA (Homo sapiens, UniProt Q06546 1-454); conditions: protein: recombinant; tags: N-terminal GST; dsDNA, one strand shown
# T3 sequence: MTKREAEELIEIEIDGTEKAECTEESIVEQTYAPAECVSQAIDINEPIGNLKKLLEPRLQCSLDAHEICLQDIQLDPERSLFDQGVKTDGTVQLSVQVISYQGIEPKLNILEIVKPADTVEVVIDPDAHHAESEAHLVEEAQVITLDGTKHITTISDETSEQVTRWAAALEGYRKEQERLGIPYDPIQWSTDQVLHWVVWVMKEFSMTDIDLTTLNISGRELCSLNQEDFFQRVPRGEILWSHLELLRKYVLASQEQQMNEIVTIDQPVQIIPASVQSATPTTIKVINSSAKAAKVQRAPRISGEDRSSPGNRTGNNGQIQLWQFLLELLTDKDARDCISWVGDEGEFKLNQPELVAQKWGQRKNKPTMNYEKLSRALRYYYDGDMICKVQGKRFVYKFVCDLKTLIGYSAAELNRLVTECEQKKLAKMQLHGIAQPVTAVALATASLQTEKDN
# In short: as §1
# [4] = biological target: T4, ERG (Homo sapiens, UniProt P11308 1-479); conditions: protein: recombinant; tags: N-terminal GST; dsDNA, one strand shown
# T4 sequence: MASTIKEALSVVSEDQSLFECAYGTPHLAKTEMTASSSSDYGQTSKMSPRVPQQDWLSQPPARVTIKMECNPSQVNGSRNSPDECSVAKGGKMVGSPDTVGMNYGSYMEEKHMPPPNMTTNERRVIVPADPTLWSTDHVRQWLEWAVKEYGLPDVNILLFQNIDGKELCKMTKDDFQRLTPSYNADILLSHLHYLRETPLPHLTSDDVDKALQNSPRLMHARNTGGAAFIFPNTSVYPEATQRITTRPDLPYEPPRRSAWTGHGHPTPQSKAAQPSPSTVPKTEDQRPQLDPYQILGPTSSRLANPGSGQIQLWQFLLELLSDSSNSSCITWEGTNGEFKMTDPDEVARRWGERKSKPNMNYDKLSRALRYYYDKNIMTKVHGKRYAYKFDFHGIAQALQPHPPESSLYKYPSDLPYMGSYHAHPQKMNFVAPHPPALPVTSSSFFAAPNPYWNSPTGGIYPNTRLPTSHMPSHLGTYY
# In short: as §1
# [5] = biological target: ELF1 (Homo sapiens, UniProt P32519 1-619); conditions: protein: recombinant; tags: N-terminal GST; dsDNA, one strand shown
# Chain of ELF1 (P32519 whole entry): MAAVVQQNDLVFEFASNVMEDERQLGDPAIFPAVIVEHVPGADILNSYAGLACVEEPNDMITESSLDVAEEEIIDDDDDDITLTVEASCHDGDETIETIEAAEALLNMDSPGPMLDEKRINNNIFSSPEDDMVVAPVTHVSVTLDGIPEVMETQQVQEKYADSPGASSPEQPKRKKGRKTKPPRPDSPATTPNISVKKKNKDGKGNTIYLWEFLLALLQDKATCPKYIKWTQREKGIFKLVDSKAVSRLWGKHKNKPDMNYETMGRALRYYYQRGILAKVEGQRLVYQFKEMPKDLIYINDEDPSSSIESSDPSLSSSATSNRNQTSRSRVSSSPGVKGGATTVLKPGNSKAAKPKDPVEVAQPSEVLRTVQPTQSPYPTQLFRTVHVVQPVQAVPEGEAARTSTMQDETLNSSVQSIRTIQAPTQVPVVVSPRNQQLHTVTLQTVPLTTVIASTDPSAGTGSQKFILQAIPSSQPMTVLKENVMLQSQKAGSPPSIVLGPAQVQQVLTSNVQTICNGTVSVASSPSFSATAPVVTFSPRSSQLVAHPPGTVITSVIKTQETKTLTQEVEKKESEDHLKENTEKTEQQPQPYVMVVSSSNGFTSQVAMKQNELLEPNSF
# In short: as §1
# [6] = biological target: T5, EHF (Homo sapiens, UniProt Q9NZC4 1-300); conditions: protein: recombinant; tags: N-terminal GST; dsDNA, one strand shown
# T5 sequence: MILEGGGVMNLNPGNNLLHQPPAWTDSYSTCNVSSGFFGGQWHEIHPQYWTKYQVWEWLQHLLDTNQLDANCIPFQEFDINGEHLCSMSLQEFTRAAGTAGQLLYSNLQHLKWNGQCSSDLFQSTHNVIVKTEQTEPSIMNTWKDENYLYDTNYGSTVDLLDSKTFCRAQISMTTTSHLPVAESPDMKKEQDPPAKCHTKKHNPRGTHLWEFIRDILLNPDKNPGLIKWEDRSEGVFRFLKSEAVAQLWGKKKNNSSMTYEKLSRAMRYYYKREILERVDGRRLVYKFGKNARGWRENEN
# In short: as §1
# [7] = biological target: SPI1 (Homo sapiens, UniProt P17947 1-270); conditions: protein: recombinant; tags: N-terminal GST; dsDNA, one strand shown
# In short: as §1
# [8] = biological target: SPIB (Homo sapiens, UniProt Q01892 1-262); conditions: protein: recombinant; tags: N-terminal GST; dsDNA, one strand shown
# Chain of SPIB (Q01892 whole entry): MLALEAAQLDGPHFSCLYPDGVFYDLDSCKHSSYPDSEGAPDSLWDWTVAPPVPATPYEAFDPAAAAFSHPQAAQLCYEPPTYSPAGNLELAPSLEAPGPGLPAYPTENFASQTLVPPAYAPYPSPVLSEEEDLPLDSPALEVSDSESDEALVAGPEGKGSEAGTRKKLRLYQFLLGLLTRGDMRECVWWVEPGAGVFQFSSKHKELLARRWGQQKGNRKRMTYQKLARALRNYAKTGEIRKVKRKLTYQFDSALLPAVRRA
# In short: as §1
# [9] = biological target: T6, ELK3 (Homo sapiens, UniProt P41970 1-407); conditions: protein: recombinant; tags: N-terminal GST; dsDNA, one strand shown
# T6 sequence: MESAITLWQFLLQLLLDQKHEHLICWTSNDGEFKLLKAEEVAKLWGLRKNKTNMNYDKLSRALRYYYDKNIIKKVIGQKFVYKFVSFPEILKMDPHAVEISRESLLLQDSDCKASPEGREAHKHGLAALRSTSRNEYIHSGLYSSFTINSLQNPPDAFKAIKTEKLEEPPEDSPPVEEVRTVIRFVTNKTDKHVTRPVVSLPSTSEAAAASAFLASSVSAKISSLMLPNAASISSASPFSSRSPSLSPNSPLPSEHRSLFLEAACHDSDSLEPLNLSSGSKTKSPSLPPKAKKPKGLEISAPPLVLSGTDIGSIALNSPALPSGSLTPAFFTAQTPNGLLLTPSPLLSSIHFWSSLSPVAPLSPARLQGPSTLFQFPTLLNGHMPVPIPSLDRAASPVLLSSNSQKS
# In short: as §1
# [10] = biological target: T7, FEV (Homo sapiens, UniProt Q99581 1-238); conditions: protein: recombinant; tags: N-terminal GST; dsDNA, one strand shown
# T7 sequence: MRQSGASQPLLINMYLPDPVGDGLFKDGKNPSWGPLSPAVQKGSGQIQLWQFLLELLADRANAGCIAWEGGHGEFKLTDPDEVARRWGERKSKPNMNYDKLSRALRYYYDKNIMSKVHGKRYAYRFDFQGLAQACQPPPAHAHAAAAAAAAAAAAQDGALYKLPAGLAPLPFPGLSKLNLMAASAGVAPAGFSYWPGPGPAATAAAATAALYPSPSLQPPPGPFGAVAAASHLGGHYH
# In short: as §1
# [11] = biological target: ETV5 (Homo sapiens, UniProt P41161 1-510); conditions: protein: recombinant; tags: N-terminal GST; dsDNA, one strand shown
# Chain of ETV5 (P41161 whole entry): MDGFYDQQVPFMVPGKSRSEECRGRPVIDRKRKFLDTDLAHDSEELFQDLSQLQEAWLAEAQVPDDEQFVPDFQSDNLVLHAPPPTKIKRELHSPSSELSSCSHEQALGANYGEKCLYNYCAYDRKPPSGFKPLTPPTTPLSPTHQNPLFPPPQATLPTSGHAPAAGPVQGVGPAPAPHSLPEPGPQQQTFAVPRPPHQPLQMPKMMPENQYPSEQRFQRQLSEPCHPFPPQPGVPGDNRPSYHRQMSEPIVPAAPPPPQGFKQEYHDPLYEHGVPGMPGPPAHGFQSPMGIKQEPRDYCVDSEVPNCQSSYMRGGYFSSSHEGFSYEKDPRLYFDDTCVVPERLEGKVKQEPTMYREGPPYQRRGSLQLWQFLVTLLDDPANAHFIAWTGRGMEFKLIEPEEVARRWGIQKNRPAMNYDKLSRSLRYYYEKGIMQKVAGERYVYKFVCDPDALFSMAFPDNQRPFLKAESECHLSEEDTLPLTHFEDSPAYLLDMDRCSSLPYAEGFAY
# In short: as §1
# [12] = biological target: HSF1 (Homo sapiens, UniProt Q00613 1-529); conditions: protein: recombinant; tags: N-terminal GST; chain copies: 3; dsDNA, one strand shown
# Chain of HSF1 (Q00613 whole entry): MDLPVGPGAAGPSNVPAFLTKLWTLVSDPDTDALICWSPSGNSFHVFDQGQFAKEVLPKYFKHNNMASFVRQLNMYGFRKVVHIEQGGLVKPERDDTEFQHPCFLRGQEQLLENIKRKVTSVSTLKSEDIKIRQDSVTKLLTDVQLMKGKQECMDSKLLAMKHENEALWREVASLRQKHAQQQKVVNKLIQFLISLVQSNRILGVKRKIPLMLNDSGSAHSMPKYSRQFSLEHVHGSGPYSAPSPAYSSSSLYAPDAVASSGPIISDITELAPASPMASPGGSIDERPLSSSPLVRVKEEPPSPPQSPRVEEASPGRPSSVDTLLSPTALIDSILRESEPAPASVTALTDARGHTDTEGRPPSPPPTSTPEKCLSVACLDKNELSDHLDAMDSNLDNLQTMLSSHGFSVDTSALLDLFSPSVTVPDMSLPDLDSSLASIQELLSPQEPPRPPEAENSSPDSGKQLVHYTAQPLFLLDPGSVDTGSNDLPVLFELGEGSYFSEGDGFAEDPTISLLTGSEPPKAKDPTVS
# In short: as §1
# [13] = biological target: T8, SPIC (Homo sapiens, UniProt Q8N5J4 1-248); conditions: protein: recombinant; tags: N-terminal GST; dsDNA, one strand shown
# T8 sequence: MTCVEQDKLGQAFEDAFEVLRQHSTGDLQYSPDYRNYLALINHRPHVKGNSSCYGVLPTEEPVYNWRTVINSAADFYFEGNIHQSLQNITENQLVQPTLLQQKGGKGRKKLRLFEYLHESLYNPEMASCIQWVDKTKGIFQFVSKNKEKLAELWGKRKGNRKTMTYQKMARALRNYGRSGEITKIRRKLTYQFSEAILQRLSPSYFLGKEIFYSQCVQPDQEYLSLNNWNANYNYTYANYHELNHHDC
# In short: as §1
# [14] = biological target: ELF4 (Homo sapiens, UniProt Q99607 1-663); conditions: protein: recombinant; tags: N-terminal GST; dsDNA, one strand shown
# Chain of ELF4 (Q99607 whole entry): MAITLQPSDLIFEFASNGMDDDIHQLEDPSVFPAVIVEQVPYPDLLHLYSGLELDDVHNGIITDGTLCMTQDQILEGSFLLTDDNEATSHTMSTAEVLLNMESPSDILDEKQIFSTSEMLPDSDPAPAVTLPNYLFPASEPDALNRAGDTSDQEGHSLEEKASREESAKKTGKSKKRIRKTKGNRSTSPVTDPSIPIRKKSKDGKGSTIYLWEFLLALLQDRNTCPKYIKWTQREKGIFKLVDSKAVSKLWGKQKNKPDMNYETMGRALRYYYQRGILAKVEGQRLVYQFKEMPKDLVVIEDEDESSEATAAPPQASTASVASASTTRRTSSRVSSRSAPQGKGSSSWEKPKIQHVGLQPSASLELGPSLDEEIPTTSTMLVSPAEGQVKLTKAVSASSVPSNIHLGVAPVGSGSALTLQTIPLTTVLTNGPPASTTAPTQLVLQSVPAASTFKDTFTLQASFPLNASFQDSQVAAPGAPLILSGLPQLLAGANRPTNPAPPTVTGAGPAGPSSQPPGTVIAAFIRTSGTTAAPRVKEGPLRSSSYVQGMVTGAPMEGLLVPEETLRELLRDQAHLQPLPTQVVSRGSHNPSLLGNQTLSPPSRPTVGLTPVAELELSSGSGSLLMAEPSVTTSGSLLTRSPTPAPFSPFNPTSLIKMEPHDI
# In short: as §1
# [15] = biological target: T9, ELK4 (Homo sapiens, UniProt P28324-2 1-405); conditions: protein: recombinant; tags: N-terminal GST; dsDNA, one strand shown
# T9 sequence: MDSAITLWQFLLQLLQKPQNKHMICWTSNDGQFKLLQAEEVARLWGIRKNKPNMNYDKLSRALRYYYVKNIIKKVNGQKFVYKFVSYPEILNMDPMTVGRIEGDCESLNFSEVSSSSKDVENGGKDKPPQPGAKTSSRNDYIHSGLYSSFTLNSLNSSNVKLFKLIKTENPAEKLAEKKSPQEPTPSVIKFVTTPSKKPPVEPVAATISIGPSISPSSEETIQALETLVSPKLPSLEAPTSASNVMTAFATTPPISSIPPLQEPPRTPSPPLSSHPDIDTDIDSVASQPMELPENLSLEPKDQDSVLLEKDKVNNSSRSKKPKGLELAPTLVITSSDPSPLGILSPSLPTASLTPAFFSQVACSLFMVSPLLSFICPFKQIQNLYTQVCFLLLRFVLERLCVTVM
# In short: as §1
# [16] = biological target: T10, ETV2 (Homo sapiens, UniProt O00321 1-342); conditions: protein: recombinant; tags: N-terminal GST; dsDNA, one strand shown
# T10 sequence: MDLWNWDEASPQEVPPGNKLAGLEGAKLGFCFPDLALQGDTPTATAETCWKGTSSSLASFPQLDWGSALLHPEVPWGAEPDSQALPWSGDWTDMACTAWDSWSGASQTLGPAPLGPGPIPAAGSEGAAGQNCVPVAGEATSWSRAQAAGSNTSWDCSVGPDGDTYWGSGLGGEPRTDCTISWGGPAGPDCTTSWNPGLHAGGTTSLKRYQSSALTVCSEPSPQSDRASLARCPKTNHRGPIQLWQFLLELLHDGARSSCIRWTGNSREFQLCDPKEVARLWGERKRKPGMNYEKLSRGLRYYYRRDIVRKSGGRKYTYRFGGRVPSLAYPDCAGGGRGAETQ
# In short: as §1
# [17] = biological target: T11, ELF3 (Homo sapiens, UniProt P78545 1-371); conditions: protein: recombinant; tags: N-terminal GST; dsDNA, one strand shown
# T11 sequence: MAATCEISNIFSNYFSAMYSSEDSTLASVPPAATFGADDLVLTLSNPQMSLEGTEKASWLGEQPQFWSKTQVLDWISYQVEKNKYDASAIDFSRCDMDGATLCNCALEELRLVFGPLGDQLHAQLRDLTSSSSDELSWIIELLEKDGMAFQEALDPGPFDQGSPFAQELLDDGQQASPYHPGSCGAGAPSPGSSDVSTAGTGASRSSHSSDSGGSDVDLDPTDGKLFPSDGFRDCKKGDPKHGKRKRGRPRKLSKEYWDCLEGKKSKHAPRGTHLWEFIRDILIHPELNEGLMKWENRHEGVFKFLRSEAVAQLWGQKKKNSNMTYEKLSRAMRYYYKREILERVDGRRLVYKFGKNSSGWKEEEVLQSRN
# In short: as §1
# [18] = biological target: CRX (Homo sapiens, UniProt O43186 1-299); conditions: protein: recombinant; tags: N-terminal GST; dsDNA, one strand shown
# Chain of CRX (O43186 whole entry): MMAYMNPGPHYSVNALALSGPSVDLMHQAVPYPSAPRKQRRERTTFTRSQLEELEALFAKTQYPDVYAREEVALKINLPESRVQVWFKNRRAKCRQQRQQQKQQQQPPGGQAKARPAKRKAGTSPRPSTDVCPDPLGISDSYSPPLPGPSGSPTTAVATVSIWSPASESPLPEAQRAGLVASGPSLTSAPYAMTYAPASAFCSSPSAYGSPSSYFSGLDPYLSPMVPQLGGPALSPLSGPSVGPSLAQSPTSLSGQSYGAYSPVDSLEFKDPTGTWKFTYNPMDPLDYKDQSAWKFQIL
# In short: as §1
# [19] = biological target: ETV1 (Homo sapiens, UniProt P50549 1-477); conditions: protein: recombinant; tags: N-terminal GST; dsDNA, one strand shown
# Chain of ETV1 (P50549 whole entry): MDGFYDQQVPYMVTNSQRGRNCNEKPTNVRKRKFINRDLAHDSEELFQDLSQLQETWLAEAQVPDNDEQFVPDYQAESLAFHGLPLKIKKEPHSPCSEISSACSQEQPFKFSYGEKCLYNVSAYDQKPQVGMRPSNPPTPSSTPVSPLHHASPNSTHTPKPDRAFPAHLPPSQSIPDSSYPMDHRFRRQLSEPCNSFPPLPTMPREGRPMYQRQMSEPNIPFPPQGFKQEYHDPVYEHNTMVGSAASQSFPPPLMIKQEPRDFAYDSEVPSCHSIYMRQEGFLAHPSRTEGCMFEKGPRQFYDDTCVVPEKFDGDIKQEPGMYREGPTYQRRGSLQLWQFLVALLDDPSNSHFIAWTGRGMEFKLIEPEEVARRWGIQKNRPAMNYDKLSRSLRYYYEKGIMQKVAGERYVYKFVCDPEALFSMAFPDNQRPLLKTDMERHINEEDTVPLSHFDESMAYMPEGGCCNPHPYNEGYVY
# In short: as §1
sequence,measurement,setting,value
TCTCCT,binding signal,[1],"1.45 fold enrichment (6-mer frequency, TF over GST control)"
same,binding signal,[2],"1.41 fold enrichment (6-mer frequency, TF over GST control)"
same,binding signal,[3],"1.53 fold enrichment (6-mer frequency, TF over GST control)"
same,binding signal,[4],"1.37 fold enrichment (6-mer frequency, TF over GST control)"
same,binding signal,[5],"1.38 fold enrichment (6-mer frequency, TF over GST control)"
same,binding signal,[6],"1.43 fold enrichment (6-mer frequency, TF over GST control)"
same,binding signal,[7],"1.6 fold enrichment (6-mer frequency, TF over GST control)"
same,binding signal,[8],"1.4 fold enrichment (6-mer frequency, TF over GST control)"
same,binding signal,[9],"1.46 fold enrichment (6-mer frequency, TF over GST control)"
same,binding signal,[10],"1.43 fold enrichment (6-mer frequency, TF over GST control)"
same,binding signal,[11],"1.33 fold enrichment (6-mer frequency, TF over GST control)"
same,binding signal,[12],"1.55 fold enrichment (6-mer frequency, TF over GST control)"
same,binding signal,[13],"1.59 fold enrichment (6-mer frequency, TF over GST control)"
same,binding signal,[14],"1.51 fold enrichment (6-mer frequency, TF over GST control)"
same,binding signal,[15],"1.38 fold enrichment (6-mer frequency, TF over GST control)"
same,binding signal,[16],"1.43 fold enrichment (6-mer frequency, TF over GST control)"
same,binding signal,[17],"1.7 fold enrichment (6-mer frequency, TF over GST control)"
same,binding signal,[18],"1.55 fold enrichment (6-mer frequency, TF over GST control)"
same,binding signal,[19],"1.49 fold enrichment (6-mer frequency, TF over GST control)"
